Measured values reported in PubChem BioAssay (NCI).
This is part of a sample that, as a whole, favours compounds with a hit. Of some 79,000 tested, about 15% had one in any assay. Activity calls are given as the source filed them. Cut-off read from the data, not from the text of the source: active = growth inhibition above about 70%; inactive = the rest.

Tests used:
[1] = NCI Yeast Anticancer Drug Screen. Data for the rad52 strain (AID 147);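 note: 0% = growth of vehicle-treated control cultures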; conditions: S. cerevisiae rad52 mutant growth inhibition, stronger effect = higher value
Method in brief: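 Yeast strain carrying a DNA damage repair alteration was exposed to test compounds. Growth inhibition was measured relative to vehicle-treated controls.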

[2] = NCI Yeast Anticancer Drug Screen. Data for the wt1 strain (AID 149);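 note: 0% = growth of vehicle-treated wt1 cultures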; conditions: S. cerevisiae wt1 strain (SPY 50644) growth inhibition, stronger effect = higher value
Method in brief: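 wt1 strain grown with compound or vehicle; inhibition taken from the growth difference.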

[3] = NCI Yeast Anticancer Drug Screen. Data for the rad50EPP+ strain (AID 151);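 note: 0% = growth of vehicle-treated control cultures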; conditions: S. cerevisiae rad50 mutant strain, stronger effect = higher value
Method in brief: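 Yeast strain carrying rad50 alteration (rad50EPP+) exposed to compounds; growth inhibition measured relative to vehicle-treated controls.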

[4] = NCI Yeast Anticancer Drug Screen. Data for the mgt1 strain (AID 153); conditions: S. cerevisiae mgt1 mutant growth inhibition, stronger effect = higher value
Method in brief: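 Yeast mgt1 strain (DNA repair/cell-cycle alteration panel) exposed to compounds; growth inhibition measured relative to vehicle-treated controls.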

[5] = NCI Yeast Anticancer Drug Screen. Data for the rad50 strain (AID 155);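 note: 0% = growth of vehicle-only cultures of the same strain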; conditions: S. cerevisiae rad50 strain growth inhibition, stronger effect = higher value
Method in brief: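 DNA repair mutant yeast, compound exposure, growth read-out; inhibition is taken relative to vehicle.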

[6] = NCI Yeast Anticancer Drug Screen. Data for the mec2-1 strain (AID 157); conditions: S. cerevisiae mec2-1 strain, stronger effect = higher value
Method in brief: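 mec2-1 yeast strain, carrying an alteration in DNA damage repair or cell cycle control, was exposed to compounds; growth inhibition was measured relative to vehicle-treated controls.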

[7] = NCI Yeast Anticancer Drug Screen. Data for the rad14 strain (AID 159);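 note: 0% = growth of vehicle-treated control cultures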; conditions: S. cerevisiae rad14 strain growth inhibition, stronger effect = higher value
Method in brief: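 DNA repair-defective yeast, compound-exposed; % growth inhibition derived by comparison with vehicle-treated controls.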

[8] = NCI Yeast Anticancer Drug Screen. Data for the sgs1 mgt1 strain (AID 161);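 note: 0% = growth of cultures given vehicle only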; conditions: S. cerevisiae sgs1 mgt1 strain, stronger effect = higher value
Method in brief: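 Percent growth inhibition was derived by comparing compound-exposed mutant yeast with vehicle-exposed cultures. The strain carries alterations in DNA damage repair.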

[9] = NCI Yeast Anticancer Drug Screen. Data for the CLN2oe strain (AID 163);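 note: 0% = growth of vehicle-only control cultures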; conditions: S. cerevisiae CLN2oe strain, stronger effect = higher value
Method in brief: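 Yeast cells carrying a defined cell-cycle control alteration were exposed to test compounds. Growth inhibition was scored against vehicle-treated control cultures.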

[10] = NCI Yeast Anticancer Drug Screen. Data for the cln2 rad14 strain (AID 165);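 note: 0% = growth equal to vehicle treated cultures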; conditions: S. cerevisiae cln2 rad14 strain, stronger effect = higher value
Method in brief: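 Yeast carrying cln2 and rad14 alterations (cell cycle control and DNA damage repair) were exposed to compounds. Growth inhibition was measured against vehicle-treated controls.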

[11] = NCI Yeast Anticancer Drug Screen. Data for the bub3 strain (AID 167); conditions: S. cerevisiae bub3 mutant strain, stronger effect = higher value
Method in brief: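 In this screen, a yeast mutant lacking normal mitotic checkpoint function is challenged with compound. Relative growth versus vehicle gives the inhibition value.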

[12] = NCI Yeast Anticancer Drug Screen. Data for the mlh1 strain (AID 171);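 note: 0% = growth of vehicle-treated control cultures of the same strain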; conditions: S. cerevisiae mlh1 strain growth inhibition, stronger effect = higher value
Method in brief: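 Yeast carrying a defined genetic alteration in DNA damage repair or cell cycle control were exposed to test compounds. Growth inhibition was measured relative to vehicle-treated controls.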

[13] = NCI Yeast Anticancer Drug Screen. Data for the sgs1 strain (AID 173);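 note: 0% = growth of vehicle-only control cultures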; conditions: S. cerevisiae sgs1 mutant, stronger effect = higher value
Method in brief: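 Yeast mutant strains carrying defined defects in DNA damage repair or cell cycle control were exposed to test compounds. Growth inhibition was scored against vehicle-treated controls.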

[14] = NCI Yeast Anticancer Drug Screen. Data for the mlh1 rad18 strain (AID 175); conditions: S. cerevisiae mlh1 rad18 strain growth inhibition, stronger effect = higher value
Method in brief: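 Growth inhibition of the yeast strain was measured after compound exposure and expressed relative to vehicle-treated controls. The strain carries defined defects in DNA damage repair.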

[15] = NCI Yeast Anticancer Drug Screen. Data for the rad18 strain (AID 177); conditions: S. cerevisiae rad18 mutant growth inhibition, stronger effect = higher value
Method in brief: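 Yeast carrying a defined DNA damage repair alteration were exposed to compounds. Growth inhibition was expressed relative to vehicle-treated controls.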

[16] = at 5.0 µM (retest, dose inferred, filed as 0.5)
[17] = at 50.0 µM (retest, dose inferred, filed as 5.0)

Measured: growth inhibition

CCCCCCCCCCCCCCCCCCN(C)C(COC)COP(=O)([O-])OCC[N+](C)(C)C (stereo unspecified)
active: [1]; at 11.0 µM 95% | [1]; at 33.0 µM 97% | [1]; at 100.0 µM 97% | [2]; at 11.0 µM 98% | [2]; at 33.0 µM 99% | [2]; at 100.0 µM 98% | [3]; at 11.0 µM 97% | [3]; at 33.0 µM 98% | [3]; at 100.0 µM 98% | [4]; at 11.0 µM 98% | [4]; at 33.0 µM 99% | [4]; at 100.0 µM 98% | [5]; at 11.0 µM 97% | [5]; at 33.0 µM 98% | [5]; [17] 98% | [5]; at 50.0 µM 73.6% | [5]; at 100.0 µM 98% | [6]; at 11.0 µM 97% | [6]; at 33.0 µM 98% | [6]; [17] 99% | [6]; at 100.0 µM 98% | [7]; at 11.0 µM 96% | [7]; at 33.0 µM 98% | [7]; at 100.0 µM 97% | [8]; at 50.0 µM 85.8% | [9]; at 11.0 µM 97% | [9]; at 33.0 µM 98% | [9]; at 100.0 µM 98% | [11]; at 11.0 µM 98% | [11]; at 33.0 µM 98% | [11]; at 50.0 µM 85.2% | [11]; at 100.0 µM 98% | [12]; at 11.0 µM 97% | [12]; at 33.0 µM 98% | [12]; at 100.0 µM 98% | [13]; at 11.0 µM 97% | [13]; at 33.0 µM 98% | [13]; at 100.0 µM 98% | [14]; [17] 98% | [15]; at 11.0 µM 97% | [15]; at 33.0 µM 98% | [15]; at 100.0 µM 98%
inactive: [1]; at 1.2 µM -58% | [1]; at 3.7 µM -67% | [2]; at 1.2 µM -34% | [2]; at 3.7 µM -56% | [3]; at 1.2 µM -33% | [3]; at 3.7 µM 63% | [4]; at 1.2 µM 14% | [4]; at 3.7 µM 8% | [5]; at 1.2 µM -24% | [5]; at 3.7 µM -11% | [5]; [16] 1% | [6]; at 1.2 µM -48% | [6]; at 3.7 µM -46% | [6]; [16] 12% | [6]; at 50.0 µM 23.9% | [7]; at 1.2 µM -69% | [7]; at 3.7 µM -78% | [8]; [16] 3% | [8]; [17] 2% | [9]; at 1.2 µM -39% | [9]; at 3.7 µM -44% | [10]; [16] 13% | [10]; [17] -70% | [10]; at 50.0 µM 8.85% | [11]; at 1.2 µM -23% | [11]; at 3.7 µM -40% | [11]; [16] 14% | [11]; [17] 10% | [12]; at 1.2 µM -34% | [12]; at 3.7 µM -54% | [13]; at 1.2 µM -64% | [13]; at 3.7 µM -64% | [14]; [16] 16% | [14]; at 50.0 µM 50% | [15]; at 1.2 µM -64% | [15]; at 3.7 µM -24%

O=C1C=CC(=Nc2cccc3c2-c2ccccc2C3=O)O1
inactive: [1]; at 1.2 µM 3% | [1]; at 3.7 µM 16% | [1]; at 11.0 µM 67% | [2]; at 1.2 µM -2% | [2]; at 3.7 µM 8% | [2]; at 11.0 µM 42% | [3]; at 1.2 µM 4% | [3]; at 3.7 µM 24% | [3]; at 11.0 µM 61% | [4]; at 1.2 µM 1% | [4]; at 3.7 µM 17% | [5]; at 1.2 µM 3% | [5]; at 3.7 µM 19% | [5]; [16] 26% | [6]; at 1.2 µM 6% | [6]; at 3.7 µM 23% | [6]; [16] 36% | [7]; at 1.2 µM 5% | [7]; at 3.7 µM 18% | [8]; [16] 36% | [9]; at 1.2 µM -3% | [9]; at 3.7 µM 5% | [9]; at 11.0 µM 60% | [10]; [16] 14% | [11]; at 1.2 µM -7% | [11]; at 3.7 µM 0% | [11]; [16] 14% | [12]; at 1.2 µM 7% | [12]; at 3.7 µM 18% | [13]; at 1.2 µM 7% | [13]; at 3.7 µM 25% | [14]; [16] 28% | [15]; at 1.2 µM 8% | [15]; at 3.7 µM 23%
active: [1]; at 33.0 µM 97% | [1]; at 100.0 µM 98% | [2]; at 33.0 µM 99% | [2]; at 100.0 µM 99% | [3]; at 33.0 µM 89% | [3]; at 100.0 µM 97% | [4]; at 11.0 µM 71% | [4]; at 33.0 µM 99% | [4]; at 100.0 µM 99% | [5]; at 11.0 µM 79% | [5]; at 33.0 µM 98% | [5]; [17] 99% | [5]; at 50.0 µM 99.5% | [5]; at 100.0 µM 97% | [6]; at 11.0 µM 75% | [6]; at 33.0 µM 99% | [6]; [17] 99% | [6]; at 50.0 µM 99.5% | [6]; at 100.0 µM 99% | [7]; at 11.0 µM 94% | [7]; at 33.0 µM 99% | [7]; at 100.0 µM 98% | [8]; [17] 99% | [8]; at 50.0 µM 99.6% | [9]; at 33.0 µM 99% | [9]; at 100.0 µM 98% | [10]; [17] 99% | [10]; at 50.0 µM 98.7% | [11]; at 11.0 µM 72% | [11]; at 33.0 µM 97% | [11]; [17] 99% | [11]; at 50.0 µM 99.7% | [11]; at 100.0 µM 98% | [12]; at 11.0 µM 84% | [12]; at 33.0 µM 99% | [12]; at 100.0 µM 99% | [13]; at 11.0 µM 83% | [13]; at 33.0 µM 99% | [13]; at 100.0 µM 99% | [14]; [17] 99% | [14]; at 50.0 µM 85% | [15]; at 11.0 µM 83% | [15]; at 33.0 µM 99% | [15]; at 100.0 µM 98%
